In PubChem BioAssay AID1851 (National Center for Advancing Translational Sciences (NCATS), 2009):
Values joined by “and” are separate entries in the source; they are usually repeats but may differ in a detail not shown here. Identical values can stand only once. The campaign covered roughly 16,000 compounds. About 2,600 (16%) were called active. About 20% were inconclusive and are not listed. Calls follow the shape of the dose curve; as a rule, active = well fitted curve in the direction sought with a large enough effect; inconclusive = small, poorly fitted or top-dose-only effect, or effect the other way; inactive = no such curve, though single readings can be large or run the other way. The list is a sample of the results.

What follows are compounds tested against Cytochrome P450 2D6 (Homo sapiens) (UniProt P10635) (assay: Cytochrome panel assay with activity outcomes). Conditions: recombinant CYP, pro-luciferin dealkylation, luminescence, p450-cyp2d6; series mostly up to 57.1 µM.
% is scaled to controls: 0 for no effect and ±100 for the full control effect.

Chain of Cytochrome P450 2D6 (Homo sapiens) (P10635 whole entry, looked up): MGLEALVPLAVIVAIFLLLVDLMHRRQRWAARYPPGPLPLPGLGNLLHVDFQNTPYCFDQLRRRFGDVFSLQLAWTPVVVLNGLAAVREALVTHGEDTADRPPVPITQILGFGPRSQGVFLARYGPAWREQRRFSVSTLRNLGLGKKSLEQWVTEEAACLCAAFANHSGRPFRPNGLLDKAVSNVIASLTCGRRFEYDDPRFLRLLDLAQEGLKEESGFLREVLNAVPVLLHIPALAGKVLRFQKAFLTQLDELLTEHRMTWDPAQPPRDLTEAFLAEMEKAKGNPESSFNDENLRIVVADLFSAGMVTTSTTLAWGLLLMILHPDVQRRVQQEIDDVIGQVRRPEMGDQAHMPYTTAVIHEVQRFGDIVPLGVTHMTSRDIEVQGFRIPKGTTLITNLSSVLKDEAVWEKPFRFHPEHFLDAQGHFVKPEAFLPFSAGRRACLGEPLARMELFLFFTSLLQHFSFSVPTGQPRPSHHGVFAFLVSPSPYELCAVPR

AC50, inactive:
Cc1noc(C)c1-c1cncnc1NCc1ccccc1
Cc1cc(-c2ccccc2)[nH]c(=O)c1S(=O)(=O)c1ccc(Cl)cc1
CCN(CC)C(=O)CSc1nnc(-c2cc3ccccc3cc2O)n1CC
CCOC(=O)N1CCC(NC(=O)c2cc(S(=O)(=O)N3CCCC3)cn2C)CC1
O=C(N/N=C\c1ccc(-c2ccccc2[N+](=O)[O-])o1)C1COc2cc3ccccc3cc2O1 (stereo not given)
O=S(=O)(/N=C(/Nc1ccccn1)c1ccccc1)c1ccccc1
CCn1c(SCC(=O)Nc2nc3ccc(C)cc3s2)nc2c(c1=O)SC(C)C2 (stereo not given)
CCC[C@@H]1O[C@@H]2C[C@@H]3[C@H]4CCC5=CC(=O)C=C[C@@]5(C)[C@H]4[C@H](O)C[C@@]3(C)[C@@]2(C(=O)CO)O1
O=C(CN1C(=O)C2C3C=CC(C3)C2C1=O)Nc1ccc2c(c1)OCCO2 (stereo not given)
N#Cc1cccc(NC(=O)N2CCC3(CC2)CCN(C(=O)c2cccc(F)c2)CC3)c1
COn1c(SC(C)C)nc2ccccc2c1=O
Cc1nc(Oc2ccc(Cl)cc2)c2oc3ccccc3c2n1
O=c1c(-c2ccccc2)nc2cnc(N3CCOCC3)nc2n1C1CC1
Cc1nnc(C)n1/N=C/c1ccc(-c2ccccc2)cc1
CCOc1ncnc2c1oc1nc(CC(C)C)c3c(c12)CC(C)(C)OC3
COc1ccc(CNC(=O)C2CSC(=O)C2)cc1 (stereo not given)
O=C(COC(=O)COc1ccccc1)Nc1ccc(OC(F)(F)F)cc1
CCCCN(C)S(=O)(=O)c1ccc(C(=O)Nc2nnc(CSC)o2)cc1
COCCNc1ncnc2ccc(-c3ccc(C(=O)N(C)C)cc3)cc12
O=C(CCc1ccccc1)NNC(=O)c1ccco1
CC(C)(C)C(=O)Nc1nnc(SCC(=O)NCc2cccs2)s1
COc1ccc(OC)c(NC(=O)Cn2cccc2)c1
Cc1cccc(NC(=S)N/N=C/c2ccc([N+](=O)[O-])s2)c1
CSc1nc2ccccc2cc1/C=C(\C#N)c1cccc(Cl)c1
Cc1ccc(S(=O)(=O)NC(=O)c2cccn2C)cc1
O=c1[nH][nH]cc1C=Nc1ccccc1O
COc1ccc2c(c1)c(CC(=O)O)c(C)n2C(=O)c1ccc(Cl)cc1
COc1ccc(C2=CSC(/N=C/c3ccc(F)cc3)=NN2)cc1
Cc1ccccc1C(=O)c1c[nH]c(C(=O)NCC2CCCO2)c1 (stereo not given)
COc1cccc(OC)c1/C(O)=C(\C#N)c1nc2ccccc2[nH]1
CN(C)CCN1C(=O)C(O)=C(C(=O)c2cc3ccccc3o2)C1c1cccc(Br)c1 (stereo not given)
Nc1cc(Cl)nc(N/N=C/c2ccccc2[N+](=O)[O-])n1
O=C(N/N=C/C=C/c1ccccc1)c1cc2c(ccc3ccccc32)o1
COc1cccc(Nc2ncc3nc(-c4ccccc4)c(=O)n(Cc4cccs4)c3n2)c1
CSc1nc(C)c2c(n1)N(c1ccc(C(C)C)cc1)CC2
CCC(CC)C(=O)Nc1cccc(/C(C)=N/NC(=O)c2c(Br)cnn2C)c1
COC(=O)Nc1nc2ccc(C(=O)c3cccs3)cc2[nH]1
Cn1c(=O)cc(SCC(=O)NCCCN2CCOCC2)c2ccc(Cl)cc21

AC50, active:
CC(C)CN1CCCC2(CCN(C(=O)c3cc(C(F)(F)F)cc(C(F)(F)F)c3)CC2)C1 10 µM
CC(C)CN1CCCC2(CCN(C(=O)c3csnn3)CC2)C1 5.01 µM
CCOC(=O)N1CCN(C(=O)CNCc2cccs2)CC1 3.98 µM
CS(=O)(=O)Nc1ccc([N+](=O)[O-])cc1OC1CCCCC1 0.0501 µM
O=C(CN1CCN(C2CCCCC2)CC1)NCCC1=CCCCC1 15.8 µM
COc1ccccc1CNc1ncncc1-c1ccccc1Cl 2 µM
CSc1ccc2c(c1)[C@H](N1CCN(C)CC1)Cc1ccccc1S2 3.98 µM and 1.58 µM and 316 nM
C[C@@H](Cc1cccc(C(F)(F)F)c1)NCCOC(=O)c1ccccc1 0.0158 µM
CCNc1ncc2nc(CCc3ccccc3)c(=O)n(CCC#N)c2n1 0.158 µM

activity, negative = inhibition, inactive:
Nc1nc(SCC(=O)O)[nH]c(=O)c1N 11% [at 11.4 µM]
CC(C)=NO[C@@H](C)c1cn([C@H](CO)Cc2ccccc2)nn1 6.42% [at 11.4 µM] and -9.14% [at 11.4 µM]
CO[C@H]1COC(=O)[C@H](C)NC(=O)C/C=C\[C@@H](C)[C@@H](NS(=O)(=O)c2ccc(C)cc2)COC(=O)C/C=C\[C@@H]1C 6.92% [at 11.4 µM]
COC(=O)[C@@H]1[C@@H](O)[C@]2(O)c3ccccc3O[C@]2(c2ccccc2)[C@H]1c1ccccc1 -3% [at 11.4 µM]
Nc1[nH]c(=O)nc2c1ncn2[C@H]1O[C@@H](CO)[C@@H](O)[C@@H]1O 7.59% [at 11.4 µM]
c1ccc2c(c1)C(=Nc1ccc(N=C3c4ccccc4-c4ccccc43)cc1)c1ccccc1-2 -8.16% [at 11.4 µM]
O=C(CCCc1ccccn1)c1ccccc1 -16.5% [at 11.4 µM]
CCN1CCN(C(=O)N[C@H](C(=O)N[C@@H]2C(=O)N3[C@@H]2SC(C)(C)[C@@H]3C(=O)O)c2ccccc2)C(=O)C1=O -0.322% [at 25.6 µM]
CC(C)C(O)(C(C)C)C(C)C 8.61% [at 11.4 µM]
O=C(O)COc1c(Cl)cc(Cl)c2cccnc12 2.9% [at 11.4 µM]
O=c1[nH]c(=O)n([C@@H]2C[C@H](O)[C@H](CO)O2)cc1C(F)(F)F 10.1% [at 25.6 µM]
Nc1nc2c(C(=O)NCc3cccs3)nnn2c2cccc(Cl)c12 6.61% [at 11.4 µM]
C=CC[C@@H](C(=O)O)c1ccccc1 1.94% [at 11.4 µM]
